Screens (PubChem BioAssay)
In the library only some 19% were active in any assay of this set; here they are far more common.
IL-1B inflam inh = qHTS for Inhibitors of Inflammasome Signaling: IL-1-beta AlphaLISA Primary Screen | THP-1 LPS/ATP IL-1B secretion, AlphaLISA, 16 h; active compounds read low | activity change, % at 57.5 µM | hit rate 4.7% among 360,000; in the data active = activity change below about -50%; inconclusive = mostly about -30% to -49%
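Secreted IL-1B measured by AlphaLISA bead assay after 16 h compound exposure of THP-1 cells; compounds (final up to 57.5 uM) added 1 h before LPS (250 ng/mL) and ATP (1.25 mM) stimulation; lower signal means less secretion.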
TDP1 cell noCPT = qHTS for Inhibitors of human tyrosyl-DNA phosphodiesterase 1 (TDP1): qHTS in cells in absence of CPT; DT40 Tdp1-/- hTDP1 cells, no CPT, ATP luminescence, 48 h; Potency, µM (highest dose often 46.2 µM), hits mostly inhibitors; hit rate 15% among 420,000; note: nearly all actives have a fitted effect of over 55% in size
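No-CPT arm: Tdp1-/-;hTDP1 DT40 cells (400/well) plus compounds, incubated ≥48 hr at 37 °C. Readout CellTiter-Glo luminescence.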
TDP1 cell CPT = qHTS for Inhibitors of human tyrosyl-DNA phosphodiesterase 1 (TDP1): qHTS in cells in presence of CPT | Potency, µM (titrated, usually from 46.2 µM), actives largely listed as inhibitors | AID 686979, 2013 | chicken DT40 Tdp1-/-;hTDP1 cells + 20 nM CPT, ATP luminescence, 48 h | hit rate 12% among 420,000; note: nearly all actives have a fitted effect of over 55% in size
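Cell growth measured by CellTiter-Glo luminescence after a minimum 48 h, 37 C compound exposure with 20 nM CPT in Tdp1-knockout DT40 cells stably expressing hTDP1, seeded 400/well; qHTS titration format.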
TGFb SMAD3 inh = qHTS for Inhibitors of TGF-b; HepG2 CAGA-GFP TGF-b/SMAD3 reporter, GFP fluorescence, 18 h; TGF-beta stimulated, 500 pg/mL final; AID 588855, 2011; hit rate 1.2% among 410,000; Potency, µM (series often up to 46.1 µM), hits mostly inhibitors; note: nearly all actives have a fitted effect of over 65% in size
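First, reporter cells (HEPG2 CAGA-GFP) rested 2 h at 37 degrees C. Next, compounds were pinned in and TGF-beta added to 500 pg/mL final. After 18 h, GFP was imaged per cell and summed per well.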
HepG2 tox = qHTS for Inhibitors of TGF-b: Cytotox Counterscreen; HepG2 CAGA-GFP viability, ATP luminescence, 18 h; Potency, µM (doses to about 46.1 µM), actives largely listed as cytotoxic; hit rate 0.76% among 410,000
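HepG2 CAGA-GFP cells (1000/well, DMEM with 1% FBS) received compound, then TGF-beta at 500 pg/mL final, and were incubated 18 hours at 37 degrees C. Viability was read by CellTiter-Glo luminescence. Media-only wells were set as complete cell-killing and DMSO as no toxicity.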
S-ASM inh = Inhibitors of Secretory Acid Sphingomyelinase (S-ASM): qHTS; hit rate 0.006% among 340,000; Sphingomyelin phosphodiesterase (Homo sapiens), P17405; placental ASM, HMU-PC fluorogenic substrate, 60 min; Potency, µM (titrated, usually from 57.5 µM), usual class: inhibitors
Target sequence (P17405 47-631 limits assumed): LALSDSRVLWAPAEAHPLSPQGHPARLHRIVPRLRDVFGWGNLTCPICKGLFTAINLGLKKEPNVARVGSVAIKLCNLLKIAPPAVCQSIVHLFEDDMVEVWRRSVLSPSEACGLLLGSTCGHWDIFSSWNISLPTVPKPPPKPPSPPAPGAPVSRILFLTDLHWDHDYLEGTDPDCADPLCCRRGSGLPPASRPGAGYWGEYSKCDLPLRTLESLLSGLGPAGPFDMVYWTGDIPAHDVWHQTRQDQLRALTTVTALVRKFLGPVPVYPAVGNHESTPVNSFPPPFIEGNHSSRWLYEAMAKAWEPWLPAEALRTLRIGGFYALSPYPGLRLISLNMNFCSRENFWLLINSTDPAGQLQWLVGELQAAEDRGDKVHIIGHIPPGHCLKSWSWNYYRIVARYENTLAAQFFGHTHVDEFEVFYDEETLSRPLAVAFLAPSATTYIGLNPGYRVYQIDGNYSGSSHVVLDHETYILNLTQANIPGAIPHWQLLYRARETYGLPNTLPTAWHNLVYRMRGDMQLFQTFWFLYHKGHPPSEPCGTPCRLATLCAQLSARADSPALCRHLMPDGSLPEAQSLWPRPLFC
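Steps: dispense placental human ASM, pin compound, wait 10 min at room temperature, add HMU-PC0 substrate at 9 uM final, incubate 60 min at 37 °C, add stop solution raising pH to 10, read fluorescence.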
Hits are given with their value; – = inactive; ? = inconclusive; · = not tested or not shown; ! = not active in a repeat. Unless noted, calls come from the whole dose curve; as a rule, active = well fitted curve in the direction sought with a large enough effect; inconclusive = small, poorly fitted or top-dose-only effect, or another doubt; inactive = no such curve, though single readings can be large; an effect the other way counts as inactive or inconclusive.

SMILES	IL-1B inflam inh	TDP1 cell noCPT	TDP1 cell CPT	TGFb SMAD3 inh	HepG2 tox	S-ASM inh
COc1ccc(-c2nnc3n2N(C(C)=O)C(c2ccc(Cl)c(Cl)c2)=C(C(C)=O)S3)cc1	·	4.1µM	3.3µM	–	–	·
CN(Cc1ccccc1)C(=O)Cn1c(=O)oc2cc(S(=O)(=O)NCc3ccccc3)ccc21	–	20.6µM	14.6µM	–	–	–
COC(=O)C1=C(c2cc3ccccc3s2)C[C@@H]2CC[C@H]1N2C(=O)NCCNC(C)=O	–	–	–	–	–	–
C=C1[C@@H](C)[C@H]2[C@H](Cc3ccccc3)NC(=O)[C@]23[C@H](OC(C)=O)/C=C/[C@](C)(O)C(=O)[C@@H](C)C/C=C/[C@H]3[C@@H]1O	·	0.14µM	0.18µM	·	·	·
CC1N=C(c2ccccc2Cl)c2cc(Br)ccc2NC1=O (stereo unspecified)	–	–	–	–	–	–
CC(C)CS(=O)(=O)C1=NN2C(=N)/C(=C\c3ccc(OC(=O)c4ccco4)cc3)C(=O)N=C2S1	–	–	?	–	–	?
CS(=O)(=O)N1CCC2(CCCN(Cc3ccncc3)C2)CC1	·	–	–	·	·	·
CCOc1c(Cl)cc(CNCCc2c[nH]c3ccccc23)cc1OC	-87	15µM	?	?	–	–
Cc1cccc(Cn2cccc(C(=O)Nc3nnc(C)s3)c2=O)c1	·	–	–	?	–	·
CN(C)CCCOc1nn(Cc2ccccc2)c2ccccc12	–	23µM	?	–	–	–
COC1=C(C)C(=O)C2=C(C1=O)C(CO)N1C(C#N)C3CC4C(C1C2N1CCOC41)N3C (stereo unspecified)	-103	0.15µM	0.052µM	7.1µM	–	–
COc1ccccc1CCNC(=O)CCn1c(=O)oc2ccccc21	–	–	–	–	–	–
N#Cc1ccc(CN2CCCC3(CCN(C(=O)Oc4ccccc4)CC3)C2)cc1	·	–	–	·	·	·
CC(C)NC[C@H](O)c1ccc(O)c(O)c1	–	8.4µM!	4.7µM!	–	–	–
C/C(=N\OC(=O)NC(C)C)c1sc(-c2ccccc2)nc1C	?	?	?	–	–	–
COc1ccc(CC(=O)NC(=S)NNC(=O)COc2c(C)cccc2C)cc1	–	16µM	16µM	–	–	–
C/C(=N\OC(=O)NC(C)C)c1sc(-c2ccc(Cl)cc2)nc1C	–	18.4µM	?	–	–	–
C#CC[N+]1(C)C2CCC1CC(O)C2 (stereo unspecified)	–	–	?	–	–	–
COc1ccccc1OCCCn1cc(C(C)=O)c2ccccc21	–	18µM	?	–	–	–
N#Cc1cc2c(nc1SCC(=O)Nc1ccc(Cl)cc1)C1CCN2CC1	–	?	?	–	–	–
O=C(c1cc(F)ccc1F)C1CCCN(Cc2cccc(Cl)c2)C1 (stereo unspecified)	–	?	–	–	–	–
COc1ccc(N2C(=O)NC(=O)/C(=C/c3ccc([N+](=O)[O-])s3)C2=O)cc1	–	6.51µM	14.6µM	–	–	–
COc1ccc(/C=C2/C(=O)NC(=S)N(C3CC3)C2=O)cc1CN1C(=O)c2ccccc2C1=O	–	23µM	16µM	–	–	–
COc1ccc(NC(=O)CSc2nc(-c3ccco3)cc(C(F)(F)F)n2)cc1OC	·	0.92µM	1.5µM	?	–	·
O=c1cccc2n1CC1CC2CN2CCCCC12 (stereo unspecified)	·	–	–	·	·	·
SMILES	IL-1B inflam inh	TDP1 cell noCPT	TDP1 cell CPT	TGFb SMAD3 inh	HepG2 tox	S-ASM inh
Cc1nc2n(c(=O)c1CCN1CCC(c3noc4cc(F)ccc34)CC1)CCCC2	–	?	?	?	–	–
COCCN(Cc1ccccc1)P(=O)(O)c1ccccc1OCC(=O)O	–	–	–	–	–	?
C[C@@H]1CN([C@H](C)CO)C(=O)CCCn2nncc2CO[C@@H]1CN(C)C(=O)Oc1ccc2ccccc2c1	–	8.2µM	–	–	–	·
COc1cccc(CCNCc2c(F)cccc2F)c1	–	–	–	–	–	–
CCOC(=O)c1c(NC(=O)c2c(N)n(CCCOC)c3nc4ccccc4nc23)sc2c1CCCC2	–	?	–	?	–	–
COc1ccc(NC(=S)N2Cc3ccccc3-n3nncc3C2)c(OC)c1	–	11.6µM	?	–	–	·
Cc1ccc(-c2nc3ccccc3c(=O)n2-c2ccncc2)cc1	–	?	–	–	–	–
CC(C)S(=O)(=O)N1Cc2ccccc2-n2nncc2C1	–	–	–	–	–	·
O=Cc1ccc(O)cc1	·	–	–	–	–	·
COC(=O)C1=C(c2ccc(F)cc2OCc2ccccc2)C[C@@H]2CC[C@H]1N2C(=O)NCCN1CCOCC1	–	?	–	–	–	–
Clc1cccc(Cl)c1CN1CCN(c2ccccc2)CC1	–	–	?	–	–	–
COc1ccc(CC(C)NCCC(c2ccccc2)c2ccccc2)cc1 (stereo unspecified)	-71	16µM	13µM	?	–	–
Cc1cccc(N=C2c3cc([N+](=O)[O-])ccc3-c3c2cc([N+](=O)[O-])cc3[N+](=O)[O-])c1	-96	18µM	8.2µM	–	–	?
COc1nc2ccccc2c(=O)n1-c1ccc(Cl)cc1	–	–	?	–	–	–
Clc1ccc(COC(Cn2ccnc2)c2ccc(Cl)cc2Cl)c(Cl)c1 (stereo unspecified)	?	15µM	18µM!	?	16µM!	?
Cc1cc(-c2nc3ccccc3s2)ccc1NC(=O)c1cc(Cl)ccc1Cl	·	?	?	–	–	·
Cc1ccc(S(=O)(=O)N2Cc3cc(-c4ccccc4)ccc3-n3nncc3C2)cc1	–	?	?	?	–	·
COc1ccc(-c2nn(Cc3ccccc3)cc2C(=O)NC2CC2)cc1OC	–	–	–	–	–	–
CC(=O)N(C1=NCCCS1)c1ccc(Cl)cc1	–	–	–	–	–	–
O=C(O)C1C2CCC(O2)C1C(=O)Nc1cccc(Br)c1 (stereo unspecified)	–	–	–	–	–	–
CC[n+]1c(/C=C/C=C/c2ccc(N(C)C)cc2)sc2ccccc21	-97	0.052µM	0.0092µM	?	–	–
COc1ccc(-c2nc(CN3C(=O)CN=C(c4ccccc4Cl)c4cc(Cl)ccc43)c(C)o2)cc1OC	·	?	?	–	–	·
COC(=O)C1=C(c2ccc(F)cc2OCc2ccccc2)C[C@@H]2CC[C@H]1N2C	–	16.4µM	23.1µM	–	–	–
O=C(Nc1cccc(Br)c1)Oc1cccc2cccnc12	–	3.3µM	5.2µM	?	2.8µM	·
